Source: PubChem
Only some compounds are listed: those with a hit (about 1.2% of all), similar ones and a draw of the others.
PME-1 Maybridge: inhibitors of human PME-1 in Maybridge library; recombinant PME-1, FP-Rh probe fluorescence polarization; inhibition, % at 9 µM; 16,000 tested, 0.5% active; AID 2291; in the data active means inhibition above about 30%
KOR antag MB: OPRK1 (human) antagonism, Maybridge screen. P41145. OPRK1 cells, antagonist mode, fluorescence readout. inhibition, % at 9 µM. 16,000 tested, 0.4% active. AID 652031; in the data active means inhibition above about 50%
rat GALR2 ag: activates the rat galanin receptor 2. O08726. cell-based GALR2 agonist screen. activation, % at 10 µM. 16,000 tested, 0.5% active; in the data active means activation above about 15%
Target sequence (O08726 whole entry, looked up): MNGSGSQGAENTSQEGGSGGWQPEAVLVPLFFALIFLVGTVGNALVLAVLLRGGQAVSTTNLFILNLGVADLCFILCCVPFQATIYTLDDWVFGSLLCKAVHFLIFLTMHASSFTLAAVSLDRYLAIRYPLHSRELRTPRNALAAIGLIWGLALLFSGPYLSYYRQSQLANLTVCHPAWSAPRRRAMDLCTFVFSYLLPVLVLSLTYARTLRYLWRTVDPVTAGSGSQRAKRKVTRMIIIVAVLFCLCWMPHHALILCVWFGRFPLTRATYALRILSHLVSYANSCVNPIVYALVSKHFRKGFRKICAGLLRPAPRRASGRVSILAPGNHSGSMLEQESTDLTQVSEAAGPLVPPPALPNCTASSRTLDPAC
TLR4-MyD88 inh: inhibitors of human TLR4-MyD88 binding. O00206. Cell-based TLR4-MyD88 binding inhibition assay. inhibition, % at 10 µM. 16,000 tested, 0.06% active; in the data active means inhibition above about 45%
The depositor's hits bear a star; . = no result given.

SMILES	PME-1 Maybridge	KOR antag MB	rat GALR2 ag	TLR4-MyD88 inh
COc1ccc(Br)c(C(=O)/C(C#N)=C/c2ccc(N(C)C)cc2)c1	8	-8	-5	-8
Cc1cc(/C=N\NC(=O)CCc2ccc(O)cc2)c2c(C)ccc(C(C)C)cc1-2	49*	-17	-4	-5
C#CC(/C=C/C)OC(=O)c1ccccc1C(=O)O (stereo not given)	-1	32	-7	-7
O=C(NC(=O)c1ccc(-c2cccs2)s1)Nc1ccc(C(F)(F)F)cn1	-5	-3	0	4
Cc1noc(NC(=O)NC(=O)c2cc(F)c(N(C)C)c(F)c2)c1C	-3	0	36*	10
CC(CCC(C)OC(=O)c1ccccc1C(=O)O)OC(=O)c1ccccc1C(=O)O (stereo not given)	10	60*	0	2
COc1ccc(Br)c(C(=O)/C(C#N)=N/Nc2ccc(F)cc2)c1	37*	1	-9	1
COc1ccc(-c2nc3cc4c(cc3o2)Oc2ccccc2N4)cc1	6	79*	5	29
O=[N+]([O-])c1ccc(N2CCc3ccccc32)cc1	9	65*	-13	24
c1ccc(N2CC3CCc4ccccc4C3=N2)cc1 (stereo not given)	2	-54	23*	.
COC(=O)C1=C(C)NC2=C(C(=O)CC(C)(C)C2)C1c1cn[nH]c1-c1ccccc1 (stereo not given)	5	-24	-6	-9
Oc1c(Cl)cc(Cl)cc1/C=N/NC(=S)NNc1ccccc1	11	11	-3	5
Nc1ccccc1C(=O)N/N=C/c1ccc2c(c1)OCO2	-2	1	-4	-12
Cc1nn(-c2ccccc2)c(C)c1C(=O)Oc1ccccc1	0	23	-5	-5
O=S(=O)(Nc1ccc2c(c1)OCCO2)c1cccc2nonc12	2	-9	-7	1
O=[N+]([O-])c1ccc(N/N=C2\CCOc3ccc(F)cc32)cc1	5	50*	1	-1
Nc1c(C(=O)N/N=C/c2ccc3c(c2)OCO3)sc2nnc(-c3ccccc3)c(-c3ccccc3)c12	25	80*	-21	7
COC(=O)C1=C(C)Nc2[nH]ncc2C1c1ccccc1 (stereo not given)	43*	4	-6	9
CC(NC(=S)N/N=C/c1cc(Cl)cc(Cl)c1O)c1ccccc1 (stereo not given)	16	-12	27*	-51
O=[N+]([O-])c1ccc(N2CCC(n3cccc3)CC2)cc1	1	-4	-1	1
Cc1nn(C(=O)c2cc(C)n(-c3ccccc3)n2)c(C)c1Br	41*	-16	-3	-3
Cc1ccc(C)c(N=Cc2cc(Cl)cc(Cl)c2O)c1	8	11	16*	5
COc1ccc(SCCc2nnc(-c3ccccc3)o2)cc1	1	4	-7	0
N#C/C(=C\c1ccccc1[N+](=O)[O-])c1ccccc1	11	-4	-9	3
Cc1ccc2cc(F)ccc2[n+]1C	0	3	-6	-3
Nc1ccccc1C(=O)N/N=C/c1cccnc1	-2	4	-6	0
